# Data from ChEMBL document CHEMBL4513216, “Probing the Open Global Health Chemical Diversity Library for Multistage-Active Starting Points for Next-Generation Antimalarials” (ACS Infect Dis, 2020).
# Among all 69,000 compounds or so, about 8,600 (12%) showed an effect of 50% or more. The entries come from a sample that favours strong results as a whole.
# Tested on: Plasmodium berghei
# Assay: Screen against P. berghei liver stage (PbLuc), transformed with Luciferase, at 10uM
# Assay type: functional, HepG2
# Details: tested at 10 uM
row,Compound,INHIBITION [%]
1,CCc1nc(CC(=O)N2CCn3c(CC)nnc3C2)cs1,-12.33
2,CSc1nnc(C2CCN(C(=O)N3CCCC3)CC2)n1C(C)C,20.09
3,O=C(NCc1csc(-c2cnccn2)n1)c1cnn2c1CCCC2,8.7
4,CN1C[C@H](O)[C@]2(CCN(Cc3ccc(OC(F)(F)F)cc3)C2)S1(=O)=O,26
5,Fc1ccc(Cn2ncc3c2CN(c2ncccn2)C3)cc1,-1.91
6,CCC=C(C)C(=O)NCc1ccnc(OC)c1,42.3
7,Cc1ccc(NCc2nc3n(n2)CCCCC3)c(C)c1,2.69
8,CCOCC1CN(C(=O)Cc2ccccn2)Cc2cn(CC)nc21 (stereo not drawn),31.4
9,COc1cc(C)ccc1OCc1nc(C(=O)N2CCC(C)CC2)co1,5.33
10,CNC(=O)c1cccc(CCNS(C)(=O)=O)c1,21.3
11,Cc1nc(C)n(CC2CCCN(c3ncnc4sccc34)C2)n1 (stereo not drawn),72.9
12,CC(C(=O)Nc1cccc(Cl)c1)N1CCN(Cc2ncc[nH]2)CC1 (stereo not drawn),4.52
13,Cc1cccc(C(C(=O)NCc2nc(-c3ncccn3)no2)N(C)C)c1 (stereo not drawn),56.3
14,CCCC(=O)N(CCCN1CCOCC1)c1nc2c(F)cccc2s1,32.1
15,Cn1cc(NC(=O)Cc2ccccc2Br)cc1C(N)=O,-3.21
16,CC(C)[C@@H]1CN(c2ncc(F)cn2)C[C@H]1NC(=O)N(C)C,23.4
17,O=C(Nc1nncs1)N1CCC(CCc2ccc(O)cc2)CC1,12.5
18,Cc1nc(NC(=O)c2c(-n3cnnn3)sc(C)c2C)sc1C,92.5
19,Cc1c[nH]nc1C1CCN(C(=O)C2CCOCC2)C1 (stereo not drawn),3.48
20,CCN1CCN(Cc2c(C3CCCC3)[nH]c3ncccc23)CC1,20.4
21,CC(C)NC(=O)N1CCc2ncnc(-c3ccncc3)c2CC1,-7.24
22,CCN(C(=O)CCCOC)C(c1ccc(Cl)cc1)c1ccccn1 (stereo not drawn),31

row,Compound,INHIBITION [%]
1,c1cnc(N2C[C@@H]3COC[C@]3(COCC3CCCC3)C2)nc1,15.4
2,Cc1nccn1-c1ccc(=O)n(CCNC(=O)Cc2ccccc2)n1,13.8
3,Cc1ccc(N2CCC(Nc3ccc4nnc(C)n4n3)CC2)nc1,58.7
4,COC1CN(C(=O)COC(C)=O)CCC(=O)N(C)c2ccccc21 (stereo not drawn),20.7
5,CCC1(CC)C(=O)NC(=O)N/C1=N/c1cccc(OC)c1,58.2
6,CC(C)Nc1cc(N2CCC(n3cc(C4CC4)nn3)CC2)ncn1,24.7
7,Cc1nc(CN(C)C2CCN(Cc3ccc4c(c3)CCC4)C2)no1 (stereo not drawn),31.3
8,Cc1cnc(CN(Cc2ccc(C#N)cc2F)C2CCN(C)C2)o1 (stereo not drawn),-40.7
9,FC1(F)CCN(Cc2cccnc2)CC12CCN(c1ccccc1)C2 (stereo not drawn),92.8
10,CN(C)C(=O)c1ccc(C(C(=O)O)N(C)Cc2ccccc2Cl)cc1 (stereo not drawn),44.3
11,CCc1n[nH]c(C2CN(C(=O)c3ncoc3CC)CCO2)n1 (stereo not drawn),-19.9
12,O=C(NCC(F)(F)F)c1ccc(-n2cccn2)nn1,-27.8
13,CSc1ncccc1C(=O)NCCC(O)c1ccco1 (stereo not drawn),53.2
14,COc1cccc(-n2nc(C(C)=O)c(C(C)=O)c2C)c1,-17
15,COCCc1ncc(-c2c(C#N)c(N)nc3c2CCc2[nH]ccc2-3)cn1,27.9
16,Cc1cc2nc(-c3ccccc3)cc(NCC3CCS(=O)(=O)C3)n2n1 (stereo not drawn),-24.6
17,Cc1ccccc1C(NC(=O)CNC(=O)c1ccoc1C)C(C)C (stereo not drawn),-68.2
18,FC(F)(F)C1CCCn2c(CNCc3ccco3)nnc21 (stereo not drawn),45.3
19,c1cnc(N2CC[C@@H](OCC3CC3)[C@@H]2Cc2cccnc2)nc1,64.3
20,COC(=O)C1CCN(c2cc(C)nc(-c3ccncc3)n2)CC1,-53.5
21,CC(C)c1cc(NC(=O)CN2CCC(N3CCCCC3)CC2)on1,74.1
22,CN1CCN(C(=O)C2CCN(c3cccnn3)C2)CC1 (stereo not drawn),-18.9

row,Compound,INHIBITION [%]
1,CCC(C)(C)NC(=O)Cn1nc(C)nc1-c1ccccc1,-31.5
2,COCCO[C@H]1CCN(C(=O)c2cccnc2)[C@H]1Cc1cnn(C)c1,1.9
3,CC(C)(C)c1nc(CN2CCCC2c2nnc3ccccn23)no1 (stereo not drawn),57.2
4,CCc1nc(C2CCCN2C(=O)c2cnc3n[nH]c(C)c3c2)no1 (stereo not drawn),27
5,Cc1ccc(NC(=O)c2cc3c(=O)n(C)c(=O)n(C)c3nc2C)cc1Cl,-6.83
6,Cn1cnc2cc(CCC(=O)Nc3n[nH]c(C4CCCO4)n3)ccc21 (stereo not drawn),8.99
7,Cc1cc(NC(=O)N(CCC#N)CCCN(C)C)ccc1F,52.6
8,CCN1C(=O)CCCC12CCCN(C(=O)c1ccncc1F)C2 (stereo not drawn),51.4
9,Cc1cnc(CCNC(Cc2ccncc2)C(F)(F)F)s1 (stereo not drawn),11.7
10,c1ccc(CN2CCCC2)c(CNc2cncc3nnnn23)c1,-14.3
11,Cc1ccc(C(=O)NCC(O)c2ccc(Cl)s2)c(=O)[nH]1 (stereo not drawn),37.2
12,COCCN1CCCn2cnc(CN(C)C(C)C)c2C1,21.7
13,Cc1cc(C(=O)NCCc2cn3nc(C)sc3n2)c(C)o1,-98.6
14,CO[C@@H]1CCC[C@@H](N(C)C(=O)c2cn3cc(C)ccc3n2)[C@H]1O,-11.125
15,CC(=O)N1CCC(c2nnc3ccc(C(=O)NCCN(C)C)cn23)C1 (stereo not drawn),59.3
16,Cc1cc(S(C)(=O)=O)c(C)c(S(=O)(=O)N2CCN(C)CC2)c1,31.9
17,CC(C)C1SCC(=O)Nc2c1c(O)nn2C1CCCC1 (stereo not drawn),1.04
18,CCCc1nc(CNC(=O)Cc2cc(C)no2)cs1,31.6
19,COc1ccnc(NC2CCN(CC(=O)N3CCCC3)CC2)n1,11.6
20,Cc1cccnc1NC(=O)c1ccc(F)c(S(=O)(=O)NC2CC2)c1,20.9
21,CN(CCCOc1ccc(F)cc1)Cc1nc2c(cnn2C)c(=O)[nH]1,39.2
22,Cc1cc(C(=O)NCC2CCS(=O)(=O)C2)ccc1NC(=O)c1ccco1 (stereo not drawn),40.2

row,Compound,INHIBITION [%]
1,COCCCN(Cc1cnc(-c2ccccn2)nc1)C1CCN(C)CC1,23.9
2,CCOCC(O)CN1CCN(C(=O)c2cc(Cl)ccc2F)CC1 (stereo not drawn),-18
3,Cc1ccc(CN2CCN(c3ncccc3C(N)=O)CC2CCO)cc1 (stereo not drawn),36.5
4,O=C(c1ccncc1)N(CCO)Cc1cc(Br)ccc1F,35.6
5,Cc1ccc(C(=O)N2CC(c3cccnc3)C2)cc1N1CCNC1=O,56.7
6,CCn1ccnc1CNCC(c1ccc(C)s1)N1CCOCC1 (stereo not drawn),60.3
7,Nc1cc2c(nn1)CCN(C(=O)C1CCc3ccccc31)C2 (stereo not drawn),17.4
8,Cn1cc(NC(=O)c2cccc(-n3cnnn3)c2)cn1,53.7
9,Cc1nc(Nc2nnc(C)s2)cc(C2CCCN2c2ccncn2)n1 (stereo not drawn),25.6
10,Cc1ccc(S(=O)(=O)NC(C)C#N)cc1Br (stereo not drawn),4.95
11,Cn1cc(-c2nnn3c2COC(CNCC2CCOCC2)C3)cn1 (stereo not drawn),5.67
12,Cc1noc(C2CCN(C(=O)Nc3ccc(N(C)C)nc3)CC2)n1,24.95
13,N#Cc1cccc(C(=O)N2CCc3c(COCC4CC4)cncc3C2)c1,18.7
14,Cc1cccc(CN2C[C@@H]3COC[C@]3(CNC(=O)c3ccccc3)C2)n1,38.3
15,CCOc1cc(C)nc(N2CCN(C(C)c3nc(C)no3)CC2)n1 (stereo not drawn),18.7
16,O=C(O)c1cc2c(nc1O)CC(c1cccc(Cl)c1)CC2=O (stereo not drawn),-23.7
17,CCN(CC)c1ncccc1CNCc1ccc(Cl)s1,49.4
18,CN(Cc1ccc([S+](C)[O-])cc1)c1ccc(C(F)(F)F)cn1 (stereo not drawn),52.2
19,CCC(Cn1ccc2[nH]c(=O)c(C#N)cc2c1=O)OC (stereo not drawn),3.82
20,CC(C)NC(=O)c1ccc2c(c1)nc1n2CCN(Cc2ccccc2)C1,33.3
21,Cc1ccccc1C(=O)N1CC[C@@H]2CN(c3ncccn3)CCO[C@@H]2C1,47.4
22,CCCOc1cccc(CNC(=O)CN2CCN(C)CC2C)c1 (stereo not drawn),36.9

row,Compound,INHIBITION [%]
1,c1csc(CN2CCC3(CCCN(c4nncs4)C3)C2)n1 (stereo not drawn),-79.8
2,Cc1[nH]c2nc(CNc3cccc(Cl)c3)nn2c(=O)c1C,-10.7
3,CCOc1ccc(OC2CCCN(c3cnn(C)c3)C2=O)cc1 (stereo not drawn),25.8
4,CNC(=O)c1nc2c(s1)CCN(C(=O)c1cccnc1)CC2,-10.4
5,Cc1ccc(C(NCC(=O)N2CCNC(=O)C2)C(F)(F)F)cc1 (stereo not drawn),18.3
6,CN(Cc1cc2n(n1)CCNC2)Cc1n[nH]c2c1CCCCC2,44.3
7,Cc1nccc(C2CN(S(=O)(=O)N(C)C)C2)n1,-3.02
8,CC(C)Cc1cc(CNC(=O)c2ccccc2C2CCNC2)no1 (stereo not drawn),68.4
9,CC(C)CC(N)C1=NC(=C2N=CN=N2)NO1 (stereo not drawn),37.7
10,CSc1ccc(C(=O)N2CCOCC2c2c(C)n[nH]c2C)o1 (stereo not drawn),57.45
11,Cc1ccnc(OC[C@]23COC[C@H]2CN(C(=O)c2ncccn2)C3)n1,18.4
12,O=C(c1cc[nH]n1)N1CCCC1c1cc(Nc2ccccn2)n[nH]1 (stereo not drawn),-20.2
13,CCNC(=O)C1CCN(c2cc(-c3ccccc3)nc3cc(C)nn23)C1 (stereo not drawn),56.5
14,COc1ccc(C)cc1C(=O)NC1(C#N)CCOCC1,42.1
15,O=C1CC2(CCN(Cc3ccc(Cl)s3)C2)C(=O)N1 (stereo not drawn),61.6
16,COc1cc(C)cc(C(C(=O)O)N(C)CCN2CCCC2)c1OC (stereo not drawn),28
17,CCn1ncnc1CN1CCC(CNC(=O)c2cccnc2O)C1 (stereo not drawn),-11.3
18,NC1CCN(C2CCN(c3ccc(-c4ccco4)cc3)CC2)CC1,65
19,CN(C)S(=O)(=O)N1CCC(c2n[nH]cc2-c2ccnc(N)c2)C1 (stereo not drawn),-9.215
20,N#Cc1nc(COc2ccc3c(c2)OCO3)oc1N1CCCC1,45.2
